Shiga inhibitor: blocks Shiga toxin action in Vero cells | Vero cells, Shiga toxin protein synthesis inhibition reporter | inhibition, % at 38.7 µM | 290,000 compounds, 9.2% hits | AID 2315; in the data active = inhibition mostly above about 28%, no sharp cut-off; inactive = mostly below about 43%
NS1 inh: inhibitors of influenza NS1 protein function. Potency, µM (top dose mostly 46.1 µM). 270,000 compounds, 0.4% hits; calls by dose curve; also: actives are rising curves; nearly all actives have a fitted effect of over 50% in size
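A cell-based growth assay was used: compounds that relieve NS1-induced slow growth of budding yeast raise OD600. Assay medium was yeast nitrogen base with ammonium sulphate and -URA supplement, pH 6.0, with 2% galactose.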
Pf growth 48h: P. falciparum growth inhibition at 48 hours (one generation). AID 504832. Potency, µM (doses to about 28.7 µM), usual class: inhibitors. P. falciparum luciferase growth in erythrocytes, 48 h. 310,000 compounds, 5.9% hits
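Luciferase-expressing P. falciparum in infected erythrocytes (2% hematocrit, 0.1% parasitemia final) in RPMI 1640/0.5% Albumax were exposed to compound for 48 hours at 37 C, 5% CO2; growth read as luminescence.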
CHX counter: counter-screen hit for Shiga toxin inhibitors, cycloheximide | cell reporter, cycloheximide protein synthesis inhibition counterscreen | max response, % | 300,000 compounds, 12% hits | AID 2314; in the data active = max response mostly above about 13%, no sharp cut-off; inactive = mostly below about 14%; also: read at 38.3 µM for the half of the compounds with a filed dose
Pf growth 96h: P. falciparum growth inhibition at 96 hour, primary screen for plastid delayed-death inhibitors; P. falciparum luciferase reporter growth, 96 h; Potency, µM (top dose mostly 28.7 µM), most hits filed as inhibitors; 320,000 compounds, 6.9% hits; AID 504834
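Luminescence readout: decreased luciferase signal marks inhibited growth of reporter-expressing P. falciparum in infected red cells (2% hematocrit, 0.05% parasitemia final), exposed to compound two generations (96 h, 37 C, 5% CO2).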
Numbers stand for hits; [ ] = another dose, or the depositor's remark. Shown are actives, neighbours in structure and some others; about 21% of the full set was active somewhere. Unless noted, calls follow the shape of the dose curve; as a rule, active = well fitted inhibition curve with a large enough effect; inconclusive = small, poorly fitted or top-dose-only effect, or another doubt; inactive = no such curve, though single readings can be large or run the other way.

Cc1ccc(C)c(NS(=O)(=O)c2cc(C(=O)N3CCCC3)ccc2Cl)c1 was read as Shiga inhibitor inactive, NS1 inh inactive, Pf growth 48h inactive, CHX counter inactive and Pf growth 96h inactive.
`CC(=O)c1cnn(-c2ccccc2)c1C` gave Shiga inhibitor inactive, Pf growth 48h inactive, CHX counter inactive and Pf growth 96h inactive.
For COc1ccc(S(=O)(=O)N2CC3CCCN3c3ccc(C(F)(F)F)cc32)cc1 (stereo unspecified) the results were Shiga inhibitor inactive, NS1 inh inactive, Pf growth 48h inconclusive, CHX counter inactive and Pf growth 96h 13µM.
Cc1occc1C(=O)NNC(=O)C1CCCCC1 was read as Shiga inhibitor inactive, NS1 inh inactive, Pf growth 48h inactive, CHX counter inactive and Pf growth 96h inconclusive.
`CN(C)c1ccc(S(=O)(=O)N2CCCCC2)cc1NC(=O)CN1C(=O)NC2(CCCC2)C1=O` gave Pf growth 48h 13.1µM and Pf growth 96h inconclusive.
For CC(C)c1ccc(Nc2nc(NCc3ccco3)nc(N3CCOCC3)n2)cc1 the results were Shiga inhibitor inactive, NS1 inh inactive, Pf growth 48h 13µM, CHX counter inactive and Pf growth 96h inactive.
COc1ccccc1C(=O)O/N=C(/c1ccncc1)c1ccc([N+](=O)[O-])cc1 was read as Shiga inhibitor inactive, NS1 inh inactive, Pf growth 48h inconclusive, CHX counter inactive and Pf growth 96h 5.2µM.
COc1ccc(C(=O)CCc2ccccc2)cc1 was read as Shiga inhibitor 117, NS1 inh inactive, CHX counter 43 and Pf growth 96h inconclusive.
Screening CC1CN=C(N(C(=O)Nc2ccccc2)c2ccc(S(=O)(=O)N3CCOCC3)cc2)S1 (stereo unspecified) returned Shiga inhibitor inactive, NS1 inh inactive, Pf growth 48h inactive, CHX counter 18 and Pf growth 96h inactive.
`CCOC(=O)C(C)N1C(=O)S/C(=C/c2cc(C)n(-c3ccncc3)c2C)C1=O` (stereo unspecified) gave Shiga inhibitor inactive, NS1 inh inactive, Pf growth 48h inconclusive, CHX counter 17.8 and Pf growth 96h 13.1µM.
Screening CCOC(=O)C1CCCN(Cc2c(C(=O)N3CCOCC3)nc3ccccn23)C1 (stereo unspecified) returned Shiga inhibitor inactive, NS1 inh inactive, Pf growth 48h inactive, CHX counter inactive and Pf growth 96h 9.3µM.
For CCn1c(SCc2ccc(C(=O)OC)o2)nc2sc3c(c2c1=O)CCCC3 the results were Shiga inhibitor inactive, NS1 inh inactive, Pf growth 48h inactive, CHX counter inactive and Pf growth 96h 1µM.
`COc1cc(/C=C(/C#N)c2ccc(F)cc2)ccc1OCc1ccc(C(=O)O)o1` gave Shiga inhibitor inactive, NS1 inh inactive, Pf growth 48h inactive and CHX counter inactive.
CCN(CC)S(=O)(=O)c1cccc(C(=O)N[C@H](C(=O)OCC(=O)Nc2ccccc2)C(C)C)c1 was read as Shiga inhibitor inactive, NS1 inh inactive, Pf growth 48h inactive and CHX counter 14.7.
`CCOC(=O)CSc1nnc(Cn2nnc3ccccc32)n1-c1ccc(F)cc1` gave Shiga inhibitor inactive, NS1 inh inactive, Pf growth 48h inactive, CHX counter inactive and Pf growth 96h inactive.
CC(C)CN1C(=O)c2ccc(C(=O)Nc3nccs3)cc2C1=O was read as Shiga inhibitor inactive, NS1 inh inactive, Pf growth 48h inactive, CHX counter inactive and Pf growth 96h inconclusive.
For Cc1ccccc1N1CCN(S(=O)(=O)CC23CCC(CC2=O)C3(C)C)CC1 (stereo unspecified) the results were Shiga inhibitor inactive, NS1 inh inactive, Pf growth 48h inconclusive, CHX counter inactive and Pf growth 96h inconclusive.
`CC(NC(=O)C(C(=O)c1cccc([N+](=O)[O-])c1)n1cc(Cl)ccc1=O)c1ccccc1` (stereo unspecified) gave Shiga inhibitor inactive, NS1 inh inactive, Pf growth 48h inactive, CHX counter inactive and Pf growth 96h inconclusive.
O=S(=O)(Nc1nc2ccccc2nc1Nc1ccc(N2CCOCC2)cc1)c1cc(Cl)ccc1Cl was read as Shiga inhibitor inactive, NS1 inh inactive, Pf growth 48h inactive, CHX counter inactive and Pf growth 96h inactive.
For Nc1ccc(S(=O)(=O)NC2(C(F)(F)F)NC(=O)N(c3ccc(F)cc3)C2=O)cc1 (stereo unspecified) the results were Shiga inhibitor inactive, NS1 inh inactive, Pf growth 48h inactive, CHX counter inactive and Pf growth 96h inactive.
For Cc1cccc(C(=O)N2CCN(c3ncnc4c3cnn4-c3ccccc3)CC2)c1 the results were Shiga inhibitor inactive, NS1 inh inactive, Pf growth 48h 9.3µM, CHX counter inactive and Pf growth 96h inactive.
For CN1CCN(c2c(F)cc3c(=O)c(C(=O)O)cn4c3c2SCC4)CC1 the results were Shiga inhibitor inactive, NS1 inh inactive, Pf growth 48h inconclusive, CHX counter inactive and Pf growth 96h 5.2µM.
Cc1cc(=O)n2[nH]c(-c3ccc(Cl)cc3)cc2n1 was read as Shiga inhibitor 82, NS1 inh inactive, Pf growth 48h inconclusive, CHX counter 36 and Pf growth 96h inconclusive.
Screening COC(=O)c1ccc(NC(=S)Nc2ccccc2)cc1 returned Shiga inhibitor inactive, NS1 inh inactive, Pf growth 48h inactive, CHX counter inactive and Pf growth 96h inactive.

Assay outcomes (PubChem BioAssay)
